# Records with an inconclusive call do not appear. A number with no mark means an inactive call. The source made the active and inactive calls. Calls come from the whole dose curve; as a rule, active = well fitted inhibition curve with a large enough effect; inconclusive = small, poorly fitted or top-dose-only effect; inactive = flat fitted curve, though single readings scatter.
# System: HaCat
# Assay: Cytotoxic Profiling of Annotated Libraries Using Quantitative High-Throughput Screening (AID 1296008); note: nearly all actives have a fitted effect of over 60% in size
# Conditions: Five cell lines viability, CellTiter-Glo ATP luminescence, 48-72 h; max response: active compounds read low
# Summary of the method: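 Compounds were pin-transferred onto cells and incubated 48 or 72 hr at 37 degree Celsius, 95% humidity. CellTiter-Glo was added, plates sat 10 min at room temperature, then ATP-coupled luminescence was imaged as the viability read-out.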
# % is set by controls: 0 for no effect and ±100 for the full control effect; potency is the fitted concentration of half-maximal effect.
SMILES,max response,outcome,Potency
C/C=C(/C)C1C=CC2CC(C)CC(C)C2C1/C(O)=C1\C(=O)NC(CC(C)(O)C(=O)O)C1=O (centres undefined),-6.03%,,
CS[C@]1(CO)C(=O)N2[C@H]3C(=CC=C[C@@H]3O)C[C@@]2(SC)C(=O)N1C,0.502%,,
COc1ccc2c3c4n(c2c1)[C@@H](C=C(C)C)OOC(C)(C)C[C@@H]4N1C(=O)[C@@H]2CCCN2C(=O)[C@]1(O)[C@H]3OCC=C(C)C,-11%,,
CC1=CC2/C=C(\C)CCCC(O)/C=C/C(=O)OC23C(=O)NC(CC(C)C)C3C1C (centres undefined),-3.87%,,
C=CC(C)(C)c1[nH]c2c(CC=C(C)C)cc(CC=C(C)C)cc2c1C[C@@H]1NC(=O)[C@H](C)NC1=O,-1.56%,,
COc1cc(O)c2c(c1)/C=C/C[C@@H](O)[C@@H](O)C(=O)CCC[C@H](C)OC2=O,-18.3%,,
CC(=O)O[C@H]1CC[C@H]2[C@@H]3CC[C@H]4CC(=O)C=C(C)[C@]4(C)[C@H]3CC[C@]12C,,inactive,
COc1cc(N2CCN(C)CC2)ccc1N,1.34%,,
COCC(C(=O)OC1CC2CCC(C1)N2C)c1ccccc1 (centres undefined),,inactive,
N#CC(O[C@@H]1O[C@H](CO)[C@@H](O)[C@H](O)[C@H]1O)c1ccccc1 (some centres undefined),-12%,,
CC[C@H]1C2CC3[C@@H]4N(C)c5ccccc5[C@]45C[C@@H]([C@H]2[C@H]5O)N3[C@H]1O,,inactive,
NC(=O)c1ncn2c1CN=C(c1ccccc1Br)c1cc(F)ccc1-2,-12.6%,,
Cc1c(N2C(=O)[C@@H]3[C@H](O)CCN3C2=O)ccc(C#N)c1Cl,,inactive,
CC(=O)O[C@@H]1[C@H]2CC[C@H]3[C@@](C)(O)[C@@H]4C[C@H](O)C(C)(C)[C@@]4(O)[C@H](O)C[C@@]13C[C@@]2(C)O,-9.56%,,
CC(=O)N1N=C(c2ccc(N)cc2)c2cc3c(cc2C[C@H]1C)OCO3,-4.11%,,
COC(=O)[C@]12CCCC(C)(C)C1CCc1cc(C(C)C)c(O)c(O)c12 (some centres undefined),,inactive,
COc1ccc(CN(C(=O)[C@@H](N)Cc2c(C)cc(C(N)=O)cc2C)[C@@H](C)c2ncc(-c3ccccc3)[nH]2)cc1C(=O)O,1.02%,,
C=CC/C=C\C/C=C\CCCCCCCc1cc(O)cc(O)c1,,inactive,
CN1C2CCC1CC(OC(=O)N1Cc3ccccc3NC1=O)C2 (centres undefined),2.89%,,
COC(=O)CC1CC2(C(=O)c3c(O)cccc3C2(O)C(=O)OC)C(C)O1 (centres undefined),,inactive,

SMILES,max response,outcome,Potency
c1cncc(OC[C@@H]2CCN2)c1,0.624%,,
Cc1c(Cl)c(OCC(=O)N2CCN(C)CC2)nc2sc(C(=O)NC3CC3)c(N)c12,-0.624%,,
CN1CCc2cc3c(cc2C1C1OC(=O)c2c1ccc1c2OCO1)OCO3 (centres undefined),-1.45%,,
C#CCO[C@H]1CN2CCC1CC2,2.85%,,
CC1CCCC(O)CC(=O)Cc2cc(O)cc(O)c2C(=O)O1 (centres undefined),,inactive,
COc1ccsc1CNCC[C@@]1(c2ccccn2)CCOC2(CCCC2)C1,-8.27%,,
C1=C(c2cnc[nH]2)c2ccsc2CC1,,inactive,
CC1=CC2(O)/C=C/C(C)(O)C(O)C(O)/C=C/C(=O)OC23C(=O)NC(CC(C)C)C3C1C (centres undefined),,inactive,
C/C=C1/CN2CC[C@]34C(=Nc5ccc(OC)cc53)C2C[C@@H]1C4(CO)C(=O)OC (some centres undefined),,inactive,
Cc1cccc(NC(=O)N[C@H]2CN(C)c3ccccc3C(c3ccccc3)=N2)c1,,inactive,
Oc1ccc2c3c1O[C@H]1c4[nH]c5c(N=C=S)cccc5c4C[C@@]4(O)[C@@H](C2)N(CC2CC2)CC[C@]314,,inactive,
CO[C@@H]1[C@H](O)[C@@H](O[C@@H]2C[C@H]3CC[C@@H]4C(CC[C@]5(C)[C@@H](C6=CC(=O)OC6)CC[C@]45O)[C@@]3(C)[C@H](O)C2)O[C@H](C)[C@@H]1O (some centres undefined),,,1.78 µM (active)
C[C@@H]1CCC/C=C/[C@H]2C[C@@H](O)C[C@@H]2[C@@H](O)/C=C/C(=O)O1,,,0.259 µM (active)
C[C@]12CCC(=O)C=C1CC[C@@H]1[C@@H]2[C@@H](O)C[C@]2(C)C(=O)CC[C@@H]12,-8.66%,,
CCC(C)(O)C1(C(=O)O)COC(=O)C1 (centres undefined),,inactive,
COC(=O)C1=COC(C)C2CN3CCC4(C(=O)Nc5ccccc54)C3CC12 (centres undefined),2.66%,,
CC1(C)C(=O)N(c2ccc(C#N)c(C(F)(F)F)c2)C(=O)N1CCCCO,-18.8%,,
O=C1N[C@@H](Cc2ccccc2)CN2CCCC[C@@H]12,,inactive,
CN1C(=O)CN=C(c2ccccc2Cl)c2cc(Cl)ccc21,2.59%,,

# From PubChem BioAssay (NCATS)
